# According to PubChem BioAssay AID1851 (National Center for Advancing Translational Sciences (NCATS), 2009):
# Hit rate of the full screen: of about 16,000 compounds, about 5,100 (32%) were called active. Inconclusive results (about 25%) are left out. The list shows a part of the results. A number with no mark means an inactive call. Calls follow the shape of the dose curve; as a rule, active = well fitted curve in the direction sought with a large enough effect; inconclusive = small, poorly fitted or top-dose-only effect, or effect the other way; inactive = no such curve, though single readings can be large or run the other way. Square brackets hold non-standard residues; d marks the D form. Peptide text beside a SMILES is read from it. * marks the point of attachment. Cbz = O=C(OCc1ccccc1)*
# Target: Cytochrome P450 3A4 (Homo sapiens) (UniProt P08684)
# Assay: Cytochrome panel assay with activity outcomes
# Conditions: recombinant CYP, pro-luciferin dealkylation, luminescence, p450-cyp3a4; series mostly up to 57.1 µM; activity, negative = inhibition: at the top concentration
# % is scaled to controls: 0 for no effect and ±100 for the full control effect.
# Cytochrome P450 3A4 (Homo sapiens), sequence (P08684 whole entry, looked up): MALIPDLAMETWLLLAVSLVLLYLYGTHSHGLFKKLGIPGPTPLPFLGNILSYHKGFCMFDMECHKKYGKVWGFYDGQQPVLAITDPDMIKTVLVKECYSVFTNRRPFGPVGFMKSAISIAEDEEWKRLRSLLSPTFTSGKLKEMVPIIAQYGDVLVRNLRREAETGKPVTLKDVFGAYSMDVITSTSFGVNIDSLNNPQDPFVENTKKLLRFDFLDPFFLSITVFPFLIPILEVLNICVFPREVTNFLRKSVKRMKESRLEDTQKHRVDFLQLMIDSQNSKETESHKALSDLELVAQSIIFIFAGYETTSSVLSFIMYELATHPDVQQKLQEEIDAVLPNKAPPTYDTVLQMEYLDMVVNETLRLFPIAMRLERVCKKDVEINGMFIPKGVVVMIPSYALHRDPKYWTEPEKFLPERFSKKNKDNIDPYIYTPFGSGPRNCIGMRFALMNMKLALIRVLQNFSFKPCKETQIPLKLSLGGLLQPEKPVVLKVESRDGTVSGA
Structure (SMILES),"activity, negative = inhibition",AC50
CNc1c2c(nn1C)CCCC2,2.07%,–
CCNS(=O)(=O)c1ccc(NS(C)(=O)=O)cc1,-0.495%,–
CCCOc1ccc(C(=O)NNC(=S)NC(=O)c2cc(-c3ccccc3)nc3ccccc23)cc1,–,8.91 µM (active)
CS(=O)(=O)N1CCC2(CC1)CN(c1cccc(-c3ccccc3)c1)C2,-29.8%,–
Cc1[nH]nc(-c2ccc(OCc3cnn(-c4ccccc4)c3)cc2O)c1Oc1ccc(F)cc1,–,14.1 µM (active)
CCc1ccccc1NC(=O)c1ccc(-n2c(C)ccc2C)cc1,–,17.8 µM (active)
CCc1nnc(NC(=O)CSc2nc(C3CCCCC3)nc3ccccc23)s1,–,2.51 µM (active)
CN(C)CCNc1oc(COc2ccc(Cl)cc2Cl)nc1C#N,-24.5%,–
O=P(O)(O)CCP(=O)(c1ccccc1)c1ccccc1,–,inactive
CCCCCC1=C2CNC(C)(C(=O)OC)C=C2C(C)C1=O (stereo unspecified),–,12.6 µM (active)
O=C(NCCc1ccccc1)c1noc2c1CCc1ccccc1-2,-2.2% [at 2.29 µM],–
CC(C)CC(=O)N1CCC(N2CCN(c3ccccc3)CC2)CC1,6.02% [at 2.29 µM],–
CN(C1CCCCC1)S(=O)(=O)c1ccc(NC(=S)NC(=O)c2cccs2)cc1,–,3.98 µM (active)
O=C(O)C[C@H](NC(=O)CP(=O)(O)O)C(=O)O.[NH-][C@@H]1CCCC[C@@H]1[NH-].[Pt],-3.72% [at 11.4 µM],–
Cc1ccc(C(=O)/C=C2\NCC(C)NC2=O)cc1 (stereo unspecified),–,inactive
Cc1cccc(N2CCN(C(=O)CCCn3c(=S)[nH]c4cc5c(cc4c3=O)OCO5)CC2)c1C,–,0.794 µM (active)
Cc1cc2c(ncn2Cc2ccccc2)c([N+](=O)[O-])c1C,25%,–
C[C@H](CO)NC(=O)[C@@H]1C[C@H]1[C@@H](NP(=O)(c1ccccc1)c1ccccc1)c1ccccc1,–,12.6 µM (active)
O=C(Cc1cccs1)N1CCC(c2nc3c(nnn3Cc3ccccc3Cl)c(=O)[nH]2)CC1,–,3.16 µM (active)
O=c1c2c(-c3cccs3)csc2[nH]c(=S)n1-c1ccccc1,–,14.1 µM (active)
Cc1ccc(C(=O)C(OC(=O)CCC(=O)Nc2cccc(C)c2)c2ccccc2)cc1 (stereo unspecified),–,25.1 µM (active)
N#CCCn1c(=O)cnc2cnc(N3CCNCC3)nc21,-21%,–
Cc1ccc2nc(SCC(=O)NCc3cccs3)c(C#N)cc2c1,-9.74% [at 2.29 µM],–

Structure (SMILES),"activity, negative = inhibition",AC50
Cc1ccc2cc(C(=O)O)c(C)nc2c1,10.8%,–
O=C(Cn1c(C(F)(F)F)nc2ccccc21)c1ccccc1,-8.98%,–
CC(C)=CCNc1ncnc2nc[nH]c12,-14.9% [at 11.4 µM],–
C=C(Br)CN(C)CC(=C)Br,-1.54% [at 11.4 µM],–
Clc1ccccc1-c1cncnc1NCc1cccs1,–,0.501 µM (active)
CC(C)(C)c1ccc(C(=O)N2CCC(C(=O)NCCC3=CCCCC3)CC2)cc1,-5.78% [at 2.29 µM],–
CC(=O)NS(=O)(=O)c1ccc(NC(=O)NC2CCCCC2)cc1,-6.87%,–
CCOc1ccc(C(C)=O)cc1N1C(=O)C2C3C=CC(C3=C(C)C)C2C1=O (stereo unspecified),–,11.2 µM (active)
CCN(/C=N/c1sc2c(c1C#N)CCCCC2)CC,-17.6% [at 2.29 µM],–
CC(C)[C@H](NC(=O)OCc1ccccc1)C(=O)N[C@H](C=O)Cc1ccccc1 (Cbz-Val-Phe-aldehyde),–,6.31 µM (active)
Cc1ccc(CNC(=O)CCNS(=O)(=O)c2ccc3c(c2)c(=O)n(C)c(=O)n3C)cc1,–,1.78 µM (active)
COn1c(SCc2ccc(C)cc2C)nc2ccccc2c1=O,–,12.6 µM (active)
COC(=O)C/C=C\[C@@H](C)[C@@H](/C=N\O[C@@H](C)c1cn([C@H]2COC[C@H]2O)nn1)OC,-29.8% [at 11.4 µM],–
c1cc(-c2sc(-c3ccncc3)c(-c3ccncc3)c2-c2ccncc2)ccn1,–,0.316 µM (active)
FC(F)(F)c1ccccc1-c1cc(NCCN2CCOCC2)ncn1,28%,–
C[C@@H](CN1CCC(Cc2ccccc2)CC1)[C@@H](O)c1ccc(O)cc1,27.3%,–
Cc1cc(NC(=O)c2ccc(S(=O)(=O)Nc3ccccc3)cc2)no1,2.51% [at 2.29 µM],–
COC(=O)[C@@]1(Cc2ccc(F)cc2)[C@H]2c3cc(C(=O)N4CCCC4)n(Cc4ccc(C)o4)c3C[C@H]2CN1C(=O)c1ccccc1,–,3.16 µM (active)
CSCC[C@H](C=O)NC(=O)[C@H](CC(C)C)NC(=O)[C@H](CC(C)C)NC(C)=O (Ac-Leu-Leu-[dM]-aldehyde),-15.9%,–
Cc1ccc(C)c(S(=O)(=O)NC(C)C(=O)Nc2ccc(-c3nc4ccccc4s3)cc2)c1 (stereo unspecified),–,3.55 µM (active)
CCCCCCCCCCCCC/C=C\[C@@H](O)[C@H](CO)NC(C)=O,-16.3%,–
Nc1cc(C(=O)O)[nH]c(=O)n1,-11.2% [at 11.4 µM],–
O=C(CSC1=NCCS1)N1CCN(c2ccc(Cl)cc2)CC1,–,15.8 µM (active)
